Shown is part of a subset that was picked to be rich in hits.
RMI-FANCM inh – inhibitors of human RMI core complex binding to FANCM MM2 | actives 0.58% (n = 70,000) | FP signal (polarization) at 33 µM | Fluorescence polarization, RMI core complex with F-MM2 peptide; hits give low values | AID 1159607; in the data active means FP signal below about 40
* marks the source's active call; other numbers are inactive results; ! = a repeat was not active.

SMILES | RMI-FANCM inh
CCCN1CCCc2cc(CCNC(=O)C3CCCCC3)ccc21 | 69
N#Cc1c(N)sc(=S)c2c1CCCC2 | 7*
Brc1ccc(-c2nnc(-c3ccccc3)o2)cc1 | 93
O=C1C=CC(=NS(=O)(=O)c2ccc(F)cc2)C=C1 | 2*
CC(C)S(=O)(=O)Nc1ccc2c(c1)NC(=O)C(C)(C)CO2 | 70
NS(=O)(=O)c1ccc(CCNC(=O)c2n[nH]c3ccccc23)cc1 | 56
COc1ccc(C(=O)Nc2ccc(SCC(=O)N3CCCC3)nn2)c(OC)c1 | 64
CCCCCCCCCCCCCO | 55
CCCS(=O)(=O)N1CCCc2cc(NS(=O)(=O)c3ccc(-c4ccccc4)cc3)ccc21 | 80
CCN1CCN(c2nc3ccc(OC(=O)c4ccc(S(=O)(=O)N5CCCC(C)C5)cc4)cc3s2)CC1 (stereo not drawn) | 61
Cc1nc(-n2nc(-c3ccco3)cc2NC(=O)CSCc2ccccc2)[nH]c(=O)c1C | 35*
Cc1ccc2nc(NC(=O)CCCn3nc(-c4ccco4)ccc3=O)sc2c1 | 66
O=C(CCc1ccc(O)cc1)N/N=C\c1cc(Cl)cc(Cl)c1O | 37*
Cc1coc2ccccc2c1=O | 63
COc1ccc2c(C)cc(SCC(=O)c3ccc4c(c3)OCCO4)nc2c1 | 86
O=C(/C=C/c1ccccc1)NNC(=O)c1sccc1-n1cccc1 | 45
COC(=O)N1CCc2c(sc(NC(=O)c3ccc4ncsc4c3)c2C(N)=O)C1 | 75
CC(=O)NC1=NN(C(C)=O)C2(S1)C(=O)N(CC(C)C)c1ccc(Br)cc12 (stereo not drawn) | 61
C/C=C\C(=O)NCc1ccc2[nH]c3c(c2c1)CCCC3 | 14*
Cc1ccc(S(=O)(=O)N=C2C=CC(=O)C(Cl)=C2)c(C)c1 | -12*
O=C(NCC1CCCO1)C(=O)Nc1ccc(Cl)c(N2CCCS2(=O)=O)c1 (stereo not drawn) | 66
CC(=O)c1c(C)nn(-c2ccccc2)c1-c1ccccc1[N+](=O)[O-] | 60
CSc1c2c(c(C#N)c3nc4ccccc4n13)CCCC2 | 73
CCc1c2c(nc3sc(C(=O)Nc4ccc(-c5nc6ccccc6s5)cc4)c(N)c13)CC(C)(C)CC2=O | 96
O=C(CSC1CN(C(c2ccccc2)c2ccccc2)C1)N/N=C/c1ccc(Cl)cc1Cl | 59
SMILES | RMI-FANCM inh
COc1cc(C)c(C)cc1S(=O)(=O)NCC1COC2(CCCC2)O1 (stereo not drawn) | 55
O=C(Nc1ccc(Br)cc1)c1cnc2n(c1=O)CCS2 | 60
COc1cccc(CNC(=O)c2csc(Nc3ccc(S(C)(=O)=O)cc3)n2)c1 | 65
O=C(Cn1nc(C2CC2)c2cnn(-c3cccc(Cl)c3)c2c1=O)NC1CCCCC1 | 129
CCOc1ccc(NC(=O)Cc2csc(Nc3ccccc3)n2)cc1 | 63
CNC(=O)Cc1csc(Nc2ccc(OC(F)(F)F)cc2)n1 | 61
CCc1nnc(-c2cccc(OCC(=O)Nc3cc(C)on3)c2)o1 | 62
CCCN1CCCc2cc(CCNC(=O)c3ccccc3OCC)ccc21 | 23*
COc1ccccc1-n1ncc2c(C)nnc(SCC(N)=O)c21 | 63
Cc1ccc(Oc2ncccc2NS(=O)(=O)c2cccc3nonc23)c2c1CCC2 | 58
CC(=O)c1ccc(NC(=O)CSc2nnc(-c3ccco3)n2C)cc1 | 57
O=C(Cc1csc(Nc2ccc(OC(F)(F)F)cc2)n1)NCc1ccccn1 | -3*
CC(=O)Nc1ccc(NC(=O)Cc2csc(SCC(=O)Nc3cccc(NC(C)=O)c3)n2)cc1 | 64
O=C(Cn1cc(S(=O)(=O)c2ccccc2)c2ccccc21)Nc1ccc2c(c1)OCCO2 | 62
COc1ccc(C(Nc2cc(C)on2)c2c(C)[nH]c3ccccc23)cc1OC (stereo not drawn) | 58
O=S(=O)(NCC(c1ccc2c(c1)OCO2)N1CCOCC1)c1ccc(Oc2ccccc2)cc1 (stereo not drawn) | 60
COc1cccc(CNC(=O)Cn2c(=O)n(Cc3ccccc3Cl)c(=O)c3nccnc32)c1OC | 66
CCCc1c2c(cc3c(=O)cc(C(=O)OCC)oc13)CCCC2 | 32*
O=C1N=C(N2CCOCC2)S/C1=C\C=C\c1ccc([N+](=O)[O-])cc1 | 68
C[C@]12CCC3c4ccc(O)cc4CCC3C1CCC2=O (stereo partly drawn) | 65
Cc1ccc(-c2noc(-c3cccn(CC(=O)Nc4ccc(F)cc4F)c3=O)n2)cc1 | 95
COc1ccc(S(=O)(=O)N2CCN(c3ccc4nnc(C)n4n3)CC2)cc1OC | 67
CSc1ccccc1C(=O)Nc1sc2c(c1C(N)=O)CCN(C(C)C)C2 | 80
CC(=O)Nc1ccc(C(=O)NCCNC(=O)Cc2ccc(F)cc2)cc1 | 69
CCn1c(SCC(=O)c2ccc(OC)cc2)nc2c([nH]c3ccccc32)c1=O | 105
SMILES | RMI-FANCM inh
NC1CCCCC1N1C(=O)CSC1=O (stereo not drawn) | 66
Cc1ccc(C)c(OCCCC(C)(C)C(=O)O)c1 | 12*!
COS(=O)(=O)c1ccc2c(c1C)OC(C)(C)CC2=O | 60
COc1ccc2nc(-c3ccc(NC(=O)COc4ccccc4)cc3)cn2n1 | 66
Cc1ccc2oc(=O)cc(CN3CCOCC3)c2c1 | 63
Cc1onc(-c2ccccc2)c1C(=O)NC1C(=O)N2[C@@H]1SC(C)(C)[C@@H]2C(=O)O (stereo partly drawn) | 9*
Cc1ccc(Sc2c(C)nn(S(=O)(=O)c3cccs3)c2C)cc1 | 64
CCOc1ccc(S(=O)(=O)Nc2ccc3c(c2)N(CC)C(=O)C(C)(C)CO3)cc1C | 66
COc1ccc(OC)c(S(=O)(=O)NCC(c2cccs2)N(C)C)c1 (stereo not drawn) | 52
Cc1[nH]c2ccccc2c1C(Nc1ccccn1)c1cccc([N+](=O)[O-])c1 (stereo not drawn) | 25*!
CCCn1c(=NC(=O)c2ccc(C(C)=O)cc2)sc2cc(S(N)(=O)=O)ccc21 | 67
CCN(CC)c1nc(C)nc2c1sc(=S)n2-c1ccccc1 | 52
N#Cc1c(-c2ccc3c(c2)OCO3)cc(-c2ccccc2O)[nH]c1=O | 76
c1ccc(-c2csc(-c3ccc(-c4ccccn4)s3)n2)cc1 | 71
CCN1C(=O)C2CC(C)=C(C)CC2C1=O (stereo not drawn) | 29*
Cc1cccc(NC(=O)c2ccc(=O)n(Cc3cccc([N+](=O)[O-])c3)c2)n1 | 57
O=C(Cn1c(CO)cnc1SCc1cccc(C(F)(F)F)c1)NC1CCCC1 | 64
O=[N+]([O-])c1cccnc1Sc1nccc(-c2ccco2)n1 | 54
COc1cc(C)c(C)cc1S(=O)(=O)NCC1CCN(Cc2ccccc2)CC1 | 71
CCc1ccc(-n2nnnc2/C=C/Nc2ccccc2C(=O)O)cc1 | 61
O=C(Cc1ccc2c(c1)OCO2)N1CCCCC1 | 53
O=C(CN1C(=O)CSCC1=O)Nc1ccc(Cl)c(Cl)c1 | 60
COc1ccc(S(=O)(=O)N=C2C=C(Nc3cccc(C)c3)C(=O)c3ccccc32)cc1 | 13*
O=C1SC(c2ccccc2)=N/C1=C/c1ccc(C(F)(F)F)cc1 | 63
CCN1CCCc2cc(CCNC(=O)c3ccccc3C(F)(F)F)ccc21 | 0*
Cc1cc(NS(=O)(=O)c2ccc3c(c2)CCO3)no1 | 56
CCOC(=O)c1c(-c2ccccc2)oc2c1cc(OC(=O)c1cc(OC)cc(OC)c1)c1ccccc12 | 54

Screens as filed in PubChem BioAssay.
